From PubChem BioAssay
Rows were chosen to be rich in hits. Some 10% of all compounds tested hit in one or more screens of this group.
LMNA splice mod – qHTS Assay for Modulators of Lamin A Splicing | HeLa LMNA splicing GFP/RFP minigene ratio, 48 h | Potency, µM (series often up to 46.1 µM), inactives show top-dose ratio change, negative = inhibition, hits mostly inhibitors | 200,000 tested, 0.01% active; active means well fitted inhibition curve with a large enough effect in the signal ratio, with a control signal flat, not every such curve was filed as active; inconclusive means small, poorly fitted or top-dose-only effect, or effect the other way, or a change in a side signal; the % refers to the signal ratio; further: potency means the concentration at half of the fitted maximal effect
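S3 HeLa cells stably expressing lamin A-EGFP splicing minigene plus DsRed2, 600 cells/well, 48 h compound exposure at 37C. Laser-scanning cytometry; analysed as GFP (500-530 nm)/RFP (575-640 nm) total intensity ratio; 0.5% DMSO vehicle.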
ALDH1A1 block – qHTS Assay for Inhibitors of Aldehyde Dehydrogenase 1 (ALDH1A1) | Purified ALDH1A1, NADH fluorescence, propionaldehyde substrate | Potency, µM (series often up to 75.3 µM), inactives show at the highest dose activity, negative = inhibition, actives largely listed as inhibitors | 220,000 tested, 7.3% active;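 further: potency means the concentration at half of the fitted maximal effect; plate controls were no enzyme wells and a reference inhibitor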
Target sequence (P00352 whole entry, looked up): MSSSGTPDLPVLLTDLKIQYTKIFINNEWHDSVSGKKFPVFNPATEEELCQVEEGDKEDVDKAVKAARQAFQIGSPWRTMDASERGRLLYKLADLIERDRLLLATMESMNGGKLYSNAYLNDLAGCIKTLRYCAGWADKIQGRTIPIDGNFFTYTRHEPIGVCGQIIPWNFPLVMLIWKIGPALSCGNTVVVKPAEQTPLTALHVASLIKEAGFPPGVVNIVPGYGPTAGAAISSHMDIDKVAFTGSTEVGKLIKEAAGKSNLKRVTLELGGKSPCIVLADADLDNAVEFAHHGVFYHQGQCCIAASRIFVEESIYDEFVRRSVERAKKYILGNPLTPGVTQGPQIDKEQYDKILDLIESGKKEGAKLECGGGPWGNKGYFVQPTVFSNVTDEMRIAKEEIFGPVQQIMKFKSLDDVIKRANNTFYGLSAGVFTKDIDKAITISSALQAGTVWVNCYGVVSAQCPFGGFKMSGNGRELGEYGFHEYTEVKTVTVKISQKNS
PNC assembly inh – High Content Assay for Compounds that inhibit the Assembly of the Perinucleolar Compartment; PC3M PTB-GFP, PNC prevalence imaging, 16 h; stronger effect = lower value; AID 2417, 2010; activity change (PNC), negative = inhibition, % at 10 µM; 140,000 tested, 3.1% active;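 active means readout at or below -70, meaning at least 70% loss of cells showing the perinucleolar compartment, a nuclear body marking cancer cells; inconclusive means readout between -30 and a set limit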;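 further: plate controls were DMSO wells for no effect and camptothecin positive control wells for full effect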
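Read-out is percentage of cells bearing a perinucleolar compartment, from automated 20x imaging of fixed, Hoechst-stained PC3M PTB-GFP cells. Cells were seeded 4 h, then exposed 16 h to compound (23 nl of library stock) in duplicate plates.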
12-hLO inh – qHTS Assay for Inhibitors of 12-hLO (12-human lipoxygenase) | purified 12-hLO, xylenol orange hydroperoxide absorbance | Polyunsaturated fatty acid lipoxygenase ALOX12 (Homo sapiens), P18054 | 150,000 tested, 0.12% active | Potency, µM (highest dose often 57.1 µM), for inactives: at the highest dose activity change, negative = inhibition, hits mostly inhibitors | AID 1452, 2008; active means well fitted inhibition curve with a large enough effect; inconclusive means small, poorly fitted or top-dose-only effect; further: potency means the concentration at half of the fitted maximal effect; nearly all actives have a fitted effect of over 55% in size
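Purified human 12hLO (150 nM final) was preincubated with compounds for 15 min at room temperature in 25 mM Hepes pH 7.0, 0.01% Triton X-100, then reacted with 40 uM arachidonic acid for 30 min. Hydroperoxide was detected with ferrous iron/xylenol orange.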
HPGD block – qHTS Assay for Inhibitors of HPGD (15-Hydroxyprostaglandin Dehydrogenase); 15-hydroxyprostaglandin dehydrogenase [NAD(+)] (Homo sapiens), P15428; 150,000 tested, 4.3% active; AID 894, 2007; Potency, µM, for inactives: top-dose activity change, negative = inhibition, usual class: inhibitors; purified HPGD, NADH fluorescence kinetic, PGE2 substrate; further: potency means the concentration at half of the fitted maximal effect
Target sequence (P15428 whole entry, looked up): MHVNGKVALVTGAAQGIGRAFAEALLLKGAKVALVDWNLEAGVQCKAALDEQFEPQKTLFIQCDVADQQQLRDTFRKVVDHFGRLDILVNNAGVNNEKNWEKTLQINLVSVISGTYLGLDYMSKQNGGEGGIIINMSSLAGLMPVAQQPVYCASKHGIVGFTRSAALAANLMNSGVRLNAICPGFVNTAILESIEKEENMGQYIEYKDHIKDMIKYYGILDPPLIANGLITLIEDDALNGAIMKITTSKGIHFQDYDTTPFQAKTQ
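20 nM HPGD preincubated 15 min at room temperature with compound in 50 mM Tris-HCl pH 8, 0.01% Tween 20. Started with 1 mM NAD+ and 30 uM prostaglandin E2; NADH fluorescence (360/450 nm) read 5 times over 30-s intervals, last minus first.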
Numbers without * were called inactive; ? = inconclusive; . = no result shown; [ ] = dose if it differs, or a comment. Unless noted, the call rests on the fitted dose curve; in most records, active means well fitted inhibition curve with a large enough effect (not every such curve was filed as active); inconclusive means small, poorly fitted or top-dose-only effect, or another doubt; inactive means no such curve, though single readings can be large or run the other way. Unless noted, on the % scale 0 is the no-effect control and ±100 the full control effect.

SMILES | LMNA splice mod | ALDH1A1 block | PNC assembly inh | 12-hLO inh | HPGD block
CSC1=C(C#N)C(c2ccccc2Cl)C(C(=O)c2cccs2)C(O)(C(F)(F)F)N1 (configuration not stated) | ? | -8% | ? | -4% | 2%
CCCCn1c(=O)nc2n(-c3ccc(Br)cc3)c3ccccc3cc-2c1=O | -4%[46 µM] | . | . | . | .
Cc1ccc(NC(=O)c2c(C)cc(C)nc2SCC(=O)Nc2ccc(Br)cc2)cc1 | -3%[46 µM] | . | . | . | .
CCOC(=O)c1c(NC(=O)c2cccs2)sc(C(=O)N(C)C)c1C | 7% | 22µM* | 53 | -4% | 16µM*
Cc1ccc(S(=O)(=O)NCc2ccccc2)cc1 | . | -4% | . | -6% | -18%
O=C(CCc1nnc(C2CCCCC2)o1)N1CCC(Oc2cccnc2)CC1 | 15%[46 µM] | ? | . | . | .
COc1ccccc1CNC(=O)c1ccc(-c2ccccc2C(F)(F)F)o1 | ? | -13% | ? | -4% | -12%
N=C(N)SCc1ccccn1 | ? | 7% | -91* | -5% | -16%
OC[C@H]1O[C@@H]2O[C@H]3[C@H](O)[C@@H](O)[C@@H](O[C@H]4[C@H](O)[C@@H](O)[C@@H](O[C@H]5[C@H](O)[C@@H](O)[C@@H](O[C@H]6[C@H](O)[C@@H](O)[C@@H](O[C@H]7[C@H](O)[C@@H](O)[C@@H](O[C@H]8[C@H](O)[C@@H](O)[C@@H](O[C@H]1[C@H](O)[C@H]2O)O[C@@H]8CO)O[C@@H]7CO)O[C@@H]6CO)O[C@@H]5CO)O[C@@H]4CO)O[C@@H]3CO | ? | ? | . | 7% | -9%
CCn1cc(C(=O)NCc2ccccn2)c(=O)c2cc(S(=O)(=O)N3CCCCC3)ccc21 | 13% | 11µM* | -19 | -1% | ?
Cc1ccc(-n2c(SCc3ccccc3)nc3c([nH]c4ccccc43)c2=O)cc1 | 8%[46 µM] | . | . | . | .
N#Cc1ccc(CS(=O)(=O)c2ccccc2)cc1 | . | 0% | . | . | -7%
CC(Sc1nnnn1C)C(=O)NC1CCCc2ccccc21 (configuration not stated) | . | 6% | . | . | .
O=C(Nc1ccc(N2CCCC2)cc1)c1ccccc1F | -10% | ? | 27 | -17% | -9%
CSc1ccccc1NC(=O)c1ccc([N+](=O)[O-])cc1 | -4%[46 µM] | 14µM* | . | . | .
COc1ccc(S(=O)(=O)N2CCCCC2)cc1 | ? | 5% | 3 | -3% | -4%
CC1CCOC(c2coc3ccccc3c2=O)O1 (configuration not stated) | -3% | 20µM* | 14 | 2% | -15%
CC1(CCc2ccccc2)NC(=S)N(c2ccccc2)N1 (configuration not stated) | ? | 14% | -124* | ? | 40µM*
Cc1ccc(-c2nc(N3CCOCC3)sc2C(=O)N2CCOCC2)cc1 | -2% | 20µM* | 0 | 3% | -7%
Cc1ccc(NC(=O)CCSCCC(=O)Nc2ccc(C)c(C)c2)cc1C | -4% | 18µM* | 46 | -19% | -24%
CCc1cc2ccc(C)cc2nc1SCC(=O)NNC(=O)c1ccco1 | -14% | 4µM* | ? | -2% | 0%
Cc1noc(C)c1-c1ccc2ncnc(NCc3ccccc3)c2c1 | ? | ? | . | 9% | ?
CCC(C(=O)NC(C)CCc1ccccc1)n1nc(C)n2c(cc3occc32)c1=O (configuration not stated) | ? | 9% | ? | -6% | -12%
COC(=O)C1(CC(C)C)C=C2C(=C(c3ccccc3)C(=O)C2C)CN1 (configuration not stated) | . | -11% | . | 2% | ?
Cc1ccc2cccc(NC(=S)NC(=O)c3ccccc3)c2n1 | 8% | ? | -13 | ? | -7%
SMILES | LMNA splice mod | ALDH1A1 block | PNC assembly inh | 12-hLO inh | HPGD block
CCCCC/C=C\C/C=C\CCCCCCCC(N)=O | . | 7% | . | -1% | -11%
Cc1ccc(-c2cn3nc(N4CCCC(C(=O)Nc5ccc(F)cc5)C4)sc3n2)cc1 (configuration not stated) | -10%[46 µM] | . | . | . | .
CCN(CC)S(=O)(=O)c1ccc(N2CCOCC2)c(NC(=O)Cc2ccc(Cl)cc2)c1 | ? | 25µM* | 18 | -2% | .
COC(=O)c1cc(=O)n(Cc2ccco2)c(=Nc2ccc(F)c(Cl)c2)s1 | ? | 3.5µM* | 16 | -2% | -10%
CCOC(=O)/C(C#N)=C/c1c(N2CCN(Cc3ccc4c(c3)OCO4)CC2)nc2c(C)cccn2c1=O | . | 0.71µM* | . | . | .
COc1cccc(-c2ccc3ncnc(N4CCN(C)CC4)c3c2)c1 | ? | 30% | . | . | .
N#CC(c1ccc(Cl)nn1)c1ccc(Cl)cc1Cl (configuration not stated) | -4% | 6.3µM* | 4 | -3% | -6%
COc1ccccc1NC(=O)COc1ccc(/C=N/NS(=O)(=O)c2ccc(C)cc2)cc1 | 0% | ? | ? | -19% | 16µM*
CN(C)c1ccc(C(=O)c2ccc(N(C)C)c3ccccc23)cc1 | ? | 5% | -103* | -3% | -22%
CC(C)NC(=O)N1CC[C@@]2(CCCN(S(C)(=O)=O)C2)C1 | . | 5% | . | -6% | -3%
COc1ccc(NC(=O)c2sc(SCc3ccccc3)nc2N)cc1 | -4% | 13µM* | ? | 1% | ?
Cc1cc(C(=O)Nn2c(C3CCCCC3)nc3ccccc3c2=O)ccc1[N+](=O)[O-] | ? | 22µM* | 4 | 3% | -5%
Cc1ccc2[nH]c(CSc3nnc(NC(=O)COc4ccccc4C)s3)cc(=O)c2c1 | 13%[46 µM] | . | . | . | .
O=C(CSc1nc(-c2ccc(F)cc2)cs1)N1CCN(C(=O)c2ccco2)CC1 | -16% | 14µM* | -10 | -15% | ?
O=C(Nc1ccc(Cl)cc1Cl)c1cccc(N2C(=O)C=CC2=O)c1 | 10% | 12% | -8 | -2% | -3%
CCS(=O)(=O)c1nn2c(N)c(/C=C3/C=CC(=O)C(OC)=C3)c(=O)nc2s1 | -17% | -9% | -116* | -5% | ?
CCOc1ccc(N=Nc2c(N)[nH][nH]c2=O)cc1 | 9% | 19µM* | ? | -1% | -13%
CCn1ncc(CNC(=O)C2(C)CC2(Cl)Cl)c1C (configuration not stated) | 5% | -1% | ? | -5% | 11µM*
Cc1ccc(S(=O)(=O)Cn2nnnc2CN2CCCC3(CCCCC3)C2)cc1 | ? | 16µM* | 15 | -2% | -13%
Cc1noc(C)c1C(=O)Nc1sc2c(c1C(N)=O)CCCCC2 | 1% | 7.9µM* | ? | -6% | ?
O=C(Nc1ccc(Cl)cc1C(=O)O)c1ccc2c(c1)C(=O)N(Cc1ccco1)C2=O | -6% | 3.8µM* | -9 | -1% | ?
O=C1c2ccccc2C(=O)N1Cc1nc2ccccc2o1 | 2% | 4% | 46 | -3% | -9%
CC1(C)CC(=O)C2=C(C1)OC(N)=C(C#N)C21CCN(C(=O)OCc2ccccc2)CC1 | 9% | 10µM* | 19 | -20% | -27%
CCOc1ccc(C(=O)CC(Sc2ccc(C)cc2)C(=O)O)cc1 (configuration not stated) | . | 1.6µM* | . | . | .
Cc1ccccc1-c1nn2c(-c3ccccc3)nnc2s1 | ? | ? | -18 | -10% | 28µM*
